Results as given in PubChem BioAssay.
Results filed as inconclusive are left out. Some structures have more than one record in an assay (separate samples or runs), and their calls can disagree. Calls of active or inactive are those of the source. Unless noted, no cut-off is given here; in the data, nearly all actives have AC50 up to about 26 µM.

How the values were obtained:
[1] = growth inhibition of DIPG glioma cells, dose response, cell-based, SU-DIPG-XVII, MIPE5.0, CellTiter-Glo, qHTS (AID 1347060); details: SU-DIPG-XVII viability, CellTiter-Glo ATP luminescence;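 for AC50: cells exposed to compound for 48 hours before viability readout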
[2] = growth inhibition of DIPG glioma cells, dose response, cell-based, SU-DIPG-XIII, MIPE4.0, CellTiter-Glo, qHTS (AID 1347061; cut-off not given, nearly all actives have AC50 up to about 37 µM;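 note: cells exposed to compound for 48 hours before readout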); details: SU-DIPG-XIII viability, CellTiter-Glo ATP luminescence
[3] = growth inhibition of DIPG glioma cells, dose response, cell-based, JHH-DIPG-1, MIPE4.0, CellTiter-Glo, qHTS (AID 1347062; cut-off not given, nearly all actives have AC50 up to about 27 µM;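 for AC50: cells exposed to compound for two days before readout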); details: JHH-DIPG-1 viability, CellTiter-Glo ATP luminescence
[4] = growth inhibition of DIPG glioma cells, dose response, cell-based, SU-DIPG-IV, MIPE4.0, CellTiter-Glo, qHTS (AID 1347063; cut-off not given, nearly all actives have AC50 up to about 30 µM;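 note: compound exposure lasted 48 hours before the viability readout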); details: SU-DIPG-IV viability, CellTiter-Glo ATP luminescence
[5] = growth inhibition of DIPG glioma cells, dose response, cell-based, SU-DIPG-XIII, MIPE5.0, CellTiter-Glo, qHTS (AID 1347064; cut-off not given, nearly all actives have AC50 up to about 23 µM;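 for AC50: cells exposed to compound for 48 hours before the viability read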); details: SU-DIPG-XIII viability, CellTiter-Glo ATP luminescence
[6] = viability loss in pontine glioma line – cell-based, SU-DIPG-XXV, MIPE5.0, CellTiter-Glo, qHTS, dose response (AID 1347065); details: CellTiter-Glo ATP luminescence;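 note: cells exposed to compound for 48 hours before ATP readout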
[7] = SU-DIPG-VI glioma cell viability, MIPE4.0 library, CellTiter-Glo luminescence, qHTS (AID 1347066; cut-off not given, nearly all actives have AC50 up to about 30 µM;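 note: cells exposed to compound for 48 hours before readout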); details: CellTiter-Glo ATP luminescence
[8] = JHH-DIPG-1 glioma cell viability, MIPE5.0 library, CellTiter-Glo luminescence, qHTS (AID 1347067); details: JHH-DIPG-1 glioma viability, CellTiter-Glo ATP luminescence;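 note: cells exposed to compound for 48 hours before readout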
[9] = liver-stage malaria parasite growth inhibition, primary screen, cell-based, HepG2, luciferase luminescence, HepG2 viability (AID 624349; in the data active = parasite load remaining mostly below about 12%, no sharp cut-off; inactive = mostly above about 10%;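 note: 100% = mean of DMSO negative control wells on the same plate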); details: P. berghei liver stage in HepG2, luciferase luminescence, concentration not given here; parasite load remaining: stronger effect = lower value; viability: measured here: HepG2 viability without parasites
[10] = tested on: Aerobactin synthetase IucA (Klebsiella pneumoniae); assay: IucA aerobactin synthetase inhibitors, biochemical, Tocris library, absorbance (AID 1345561; call rule not given here;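 note: 100% = enzyme without compound and 0% = no enzyme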); details: purified IucA enzyme assay, absorbance (OD) read-out; stronger effect = lower value;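 tested at 8 µM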
[11] = sensitizers of A549 cells to miR-34 induction, primary screen, imaging, A549 dox-inducible miR-34, nuclei and caspase counts (AID 1347080;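 active = compounds whose cell count with miR-34 switched on is under 0.7 times the count with it off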); details: A549 miR-34 inducible, Hoechst nuclei count, 48 h
[12] = viability rescue of complex I mutant cybrids, primary screen, cell-based, galactose medium, ATP luminescence (AID 1645843;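 active = z-score of at least 1.8 in each of two replicates, scored against plate mean and spread of sample wells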;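 note: positive z means more ATP and so rescue of galactose-driven cybrid death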); details: complex I mutant cybrid cells, 72 h, stronger effect = higher value
[13] = SU-DIPG-XXV glioma cell viability, MIPE5.0 library, qHTS (AID 1347068; cut-off not given, nearly all actives have IC50 up to about 30 µM;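 for IC50: cells exposed to compound for 48 hours before viability readout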)
[14] = stronger effect = lower value, cell number ratio, induced over uninduced
[15] = measured here: relative caspase fold change +Dox/-Dox
[16] = measured here: total cells with miR-34 induction, stronger effect = lower value
[17] = measured here: total cells without miR-34 induction

CN(C(=O)CNC(=O)/C=C/c1cccc(Cl)c1)C1CCS(=O)(=O)CC1
AC50 [1]: 1050 nM (active)

CCOc1cc2c(c(F)c1OCC)C(=N)N(CC(=O)c1cc(N3CCOCC3)c(OC)c(C(C)(C)C)c1)C2
AC50 [1]: 26300 nM (active)
AC50 [2]: 2350 nM (active)
AC50 [3]: 23500 nM (active)
AC50 [4]: 16600 nM (active)
AC50 [5]: 29500 nM (active)
AC50 [6]: 23500 nM (active)
AC50 [7]: 16600 nM (active)
AC50 [8]: 20900 nM (active)

N#CNC(=NCCCCCCOc1ccc(Cl)cc1)Nc1ccncc1
AC50 [1]: 29.5 nM (active)
AC50 [2]: 4.69 nM (active)
AC50 [3]: 1.32 nM (active)
AC50 [4]: 4.69 nM (active)
AC50 [5]: 8.33 nM (active)
AC50 [6]: 13.2 nM (active)
AC50 [7]: 5.26 nM (active)
AC50 [8]: 14.8 nM (active)

O=C1NC(=O)c2cc(Nc3ccc(F)cc3)c(Nc3ccc(F)cc3)cc21
parasite load remaining [9]: 41.4% (inactive)
viability [9]: 70.7%
remaining activity [10]: 103% (inactive)
fold change [11, 14]: 1.25 (inactive)
fold change [11, 15]: 0.934
cell count [11, 16]: 3220
cell count [11, 17]: 2570
z-score [12]: -0.645 (inactive)

CC(C)(C)c1cc(C(=O)O)c(NC(=O)Nc2ccc3[nH]ncc3c2)s1
outcome [1]: inactive
outcome [2]: inactive
outcome [3]: inactive
outcome [4]: inactive
outcome [5]: inactive
outcome [6]: inactive
outcome [7]: inactive
outcome [8]: inactive
outcome [13]: inactive

Cc1ccc(NC2=CC(=O)c3sc(C)nc3C2=O)cc1
parasite load remaining [9]: 21% (inactive)
viability [9]: 105%
remaining activity [10]: 117% (inactive)
fold change [11, 14]: 0.814 (inactive)
fold change [11, 15]: 0.845
cell count [11, 16]: 1060
cell count [11, 17]: 1300
z-score [12]: -0.705 (inactive)

Cc1cc(C)c(CNC(=O)c2cc(-c3ccc(N4CCN(C)CC4)nc3)cc3c2c(C)cn3C(C)C)c(=O)[nH]1
AC50 [1]: 20900 nM (active)
outcome [1]: inactive
outcome [5]: inactive
AC50 [6]: 26300 nM (active)
outcome [13]: inactive

O=C(Nc1ccccc1Br)N[C@@H]1CCN(c2ccc(C(F)(F)F)cn2)C1
outcome [1]: inactive
outcome [2]: inactive
outcome [3]: inactive
outcome [4]: inactive
outcome [5]: inactive
outcome [6]: inactive
outcome [7]: inactive
outcome [8]: inactive
outcome [13]: inactive

CO[C@H]1/C=C\C=C(\C)C(=O)NC2=CC(=O)C(NCCN(C)C)=C(C[C@@H](C)C[C@H](OC)[C@H](O)[C@@H](C)/C=C(/C)[C@@H]1OC(N)=O)C2=O
AC50 [1]: 52.5 nM (active)
AC50 [2]: 83.3 nM (active)
AC50 [3]: 187 nM (active)
AC50 [4]: 13.2 nM (active)
AC50 [5]: 118 nM (active)
AC50 [6]: 235 nM (active)
AC50 [7]: 5260 nM (active)
AC50 [8]: 74.2 nM (active)
IC50 [13]: 1180 nM (active)

CC[C@@]1(O)C(=O)OCc2c1cc1n(c2=O)Cc2c-1nc1cc(F)c(C)c3c1c2[C@@H](N)CC3
AC50 [1]: 2.35 nM (active)

CC[C@H](CO)Nc1nc(NCc2ccc(-c3ccccn3)cc2)c2ncn(C(C)C)c2n1
parasite load remaining [9]: 135% (inactive)
viability [9]: 85.7%
remaining activity [10]: 108% (inactive)
fold change [11, 14]: 1.16 (inactive)
fold change [11, 15]: 0.699
cell count [11, 16]: 1900
cell count [11, 17]: 1650
z-score [12]: -0.89 (inactive)

CN(C)c1ccc2cc(C(=O)N[C@@H](CCCN=C(N)CCl)C(=O)NCc3ccccc3)ccc2c1
AC50 [1]: 8330 nM (active)
AC50 [2]: 16600 nM (active)
AC50 [3]: 13200 nM (active)
AC50 [4]: 7430 nM (active)
AC50 [5]: 2630 nM (active)
AC50 [6]: 9340 nM (active)
AC50 [7]: 16600 nM (active)
AC50 [8]: 8330 nM (active)

O=C(c1ccc(F)c(F)c1Nc1ccc(I)cc1F)N1CC(O)([C@@H]2CCCCN2)C1
AC50 [1]: 332 nM (active)
AC50 [2]: 418 nM (active)
AC50 [3]: 332 nM (active)
AC50 [4]: 5900 nM (active)
AC50 [5]: 372 nM (active)
AC50 [6]: 525 nM (active)

COC(=O)C1=C(C)NC(c2ncc(F)cc2F)=N[C@H]1c1ccc(F)cc1Cl
AC50 [1]: 23500 nM (active)

CC(C)(O)[C@H]1CC[C@@](C)([C@H]2[C@@H](O)C[C@@]3(C)[C@@H]4C[C@H](O[C@@H]5O[C@H](CO)[C@@H](O)[C@H](O)[C@H]5O)[C@H]5C(C)(C)[C@@H](O[C@@H]6OC[C@@H](O)[C@H](O)[C@H]6O)CC[C@@]56C[C@@]46CC[C@]23C)O1
outcome [1]: inactive
outcome [2]: inactive
outcome [3]: inactive
outcome [4]: inactive
outcome [5]: inactive
outcome [6]: inactive
outcome [7]: inactive
outcome [8]: inactive
outcome [13]: inactive

CC(C)S(=O)(=O)c1ccc2nccc(Nc3ccc4scnc4c3)c2c1
AC50 [1]: 16600 nM (active)

O=C(NC1CC1)c1cccc(-c2ccc3c(NC(=O)C4CC4)n[nH]c3c2)c1
AC50 [1]: 10500 nM (active)
AC50 [2]: 4690 nM (active)
AC50 [3]: 9350 nM (active)
AC50 [4]: 11800 nM (active)
AC50 [5]: 8330 nM (active)

CCC(C(=O)O)C1CCC(C)C(C(C)C(O)C(C)C(=O)C(CC)C2OC3(C=CC(O)[C@@]4(CC[C@](C)(C5CC[C@@](O)(CC)C(C)O5)O4)O3)C(C)CC2C)O1 (stereo partly specified)
AC50 [1]: 2350 nM (active)
AC50 [2]: 935 nM (active)
AC50 [3]: 3320 nM (active)
AC50 [4]: 1660 nM (active)
AC50 [5]: 3320 nM (active)
AC50 [6]: 833 nM (active)
AC50 [7]: 1870 nM (active)
AC50 [8]: 934 nM (active)
IC50 [13]: 2350 nM (active)

CCOC(=O)C12CC1/C(=N\O)c1ccccc1O2 (stereo unspecified)
remaining activity [10]: 109% (inactive)
fold change [11, 14]: 0.923 (inactive)
fold change [11, 15]: 1.17
cell count [11, 16]: 8510
cell count [11, 17]: 9220
z-score [12]: -0.07 (inactive)

COc1ccc(OC)c2c(=S)c3ccccc3[nH]c12
parasite load remaining [9]: 32.4% (inactive)
viability [9]: 149%
remaining activity [10]: 86.6% (inactive)
fold change [11, 14]: 0.958 (inactive)
fold change [11, 15]: 1.3
cell count [11, 16]: 8120
cell count [11, 17]: 8480
z-score [12]: 0.325 (inactive)

c1ccc(-c2n[nH]c3c2oc2ccccc23)cc1
parasite load remaining [9]: 24.1% (inactive)
viability [9]: 103%
remaining activity [10]: 98.7% (inactive)
fold change [11, 14]: 0.891 (inactive)
fold change [11, 15]: 1.09
cell count [11, 16]: 6520
cell count [11, 17]: 7320
z-score [12]: 0.045 (inactive)

CCCCC(=O)OCC(=O)[C@]1(O)Cc2c(O)c3c(c(O)c2[C@@H](O[C@H]2C[C@H](NC(=O)C(F)(F)F)[C@H](O)[C@H](C)O2)C1)C(=O)c1c(OC)cccc1C3=O
AC50 [1]: 1660 nM (active)
